20 molecules from PubChem BioAssay can be followed below.

Structures are written as SMILES. A number with no mark means an inactive call. For some of these results: Measured potencies and affinities stand elsewhere. The source made the active and inactive calls. Unless noted, no rule for the calls is given here.

Test [1] in a line: antimalarial activity against Dd2 strain (AID 2302;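 active = growth inhibition above 50% at the single 2 µM test dose, taken to imply half-maximal potency below 2 µM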;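 also: 0% = DMSO untreated growth and 100% = chloroquine plus artemisinin killed control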). The settings on record: P. falciparum Dd2 in RBCs, LDH growth readout, 72 h; at 2 µM; stronger effect = higher value.
A short description of test [2]: HepG2 cytotoxicity, primary screen, cytotoxicity control for P. falciparum antimalarial project, cell-based, ATP luminescence (AID 2303;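 active = inhibition above 50%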;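 also: 0% = DMSO wells and 100% = digitonin-killed cells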). To be noted: HepG2 viability, 24-48 h, at 10 µM, stronger effect = higher value.
Test [3] deals with L-lactate dehydrogenase (Plasmodium falciparum (isolate CDC / Honduras)) (UniProt Q27743). The test can be described thus: PfLDH activity inhibition – cell lysate, 3D7 strain, counter-screen for P. falciparum growth inhibition project (AID 2304).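 Also: 0% = vehicle and 100% = reference inhibitor.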 To be noted: P. falciparum 3D7 crude extract, LDH APAD/NBT absorbance; at 2 µM; stronger effect = higher value. (The purpose of a counterscreen is to sort out artefacts and off-target activity.)
L-lactate dehydrogenase (Plasmodium falciparum (isolate CDC / Honduras)), sequence (Q27743 whole entry, looked up): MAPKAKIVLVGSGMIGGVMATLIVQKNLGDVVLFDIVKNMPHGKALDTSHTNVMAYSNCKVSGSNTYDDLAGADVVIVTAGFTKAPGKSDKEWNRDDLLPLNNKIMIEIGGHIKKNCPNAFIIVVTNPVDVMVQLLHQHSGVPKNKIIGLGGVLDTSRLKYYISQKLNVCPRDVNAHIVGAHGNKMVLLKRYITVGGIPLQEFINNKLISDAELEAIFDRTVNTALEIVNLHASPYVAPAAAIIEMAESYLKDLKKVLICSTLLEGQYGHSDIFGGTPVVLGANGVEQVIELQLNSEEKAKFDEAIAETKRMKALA

Test [4] can be described thus: inhibition of 3D7 malaria parasite growth – strain 3D7 (AID 2306).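 Also: 0% = DMSO wells and 100% = chloroquine plus artemisinin control wells.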 The settings on record: P. falciparum 3D7 erythrocytic growth, LDH absorbance, 72 h; at 2 µM; stronger effect = higher value.
The target in test [5] is Calcium-dependent protein kinase 1 (Plasmodium falciparum (isolate 3D7)) (UniProt P62344). Kind of test: PfCDPK1 kinase inhibitors, biochemical, TCAMS library (AID 1159585; cut-off not given, nearly all actives have IC50 up to about 0.98 µM;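 also: inhibitors leave more ATP so luminescence rises with inhibition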). The settings on record: recombinant PfCDPK1, Kinase-Glo ATP depletion luminescence. Background: In Kinase-Glo more light means more ATP remaining.
Calcium-dependent protein kinase 1 (Plasmodium falciparum (isolate 3D7)), sequence (P62344 whole entry, looked up): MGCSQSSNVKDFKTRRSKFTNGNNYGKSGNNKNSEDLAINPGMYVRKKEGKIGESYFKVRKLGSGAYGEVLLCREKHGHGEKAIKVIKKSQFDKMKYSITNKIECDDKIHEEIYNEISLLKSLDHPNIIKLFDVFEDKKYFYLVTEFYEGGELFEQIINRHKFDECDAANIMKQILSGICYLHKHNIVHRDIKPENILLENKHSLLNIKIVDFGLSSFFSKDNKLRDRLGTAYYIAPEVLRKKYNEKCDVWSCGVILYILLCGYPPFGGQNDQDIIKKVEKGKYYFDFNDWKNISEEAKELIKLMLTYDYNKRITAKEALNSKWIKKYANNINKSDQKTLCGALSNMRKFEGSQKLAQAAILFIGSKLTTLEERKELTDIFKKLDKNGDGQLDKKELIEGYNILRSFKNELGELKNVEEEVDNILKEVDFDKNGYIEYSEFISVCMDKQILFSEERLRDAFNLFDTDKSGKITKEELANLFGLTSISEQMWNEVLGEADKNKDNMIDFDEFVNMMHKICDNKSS
Test [6] has as its target Plasmodium falciparum protein kinase 6 (PK6, PF3D7_1337100) (UniProt Q8IDW1). Kind of test: PfPK6 kinase inhibitors, biochemical, TCAMS library (AID 1159586). To be noted: recombinant PfPK6, Kinase-Glo ATP depletion luminescence.
In test [7] the target is Protein kinase 7 (PK7), Plasmodium falciparum 3D7 (PF3D7_0213400) (UniProt Q7YTF7). Kind of test: inhibition of Plasmodium PK7 catalytic activity – biochemical, TCAMS antimalarial set, Kinase-Glo luminescence (AID 1159587). The settings on record: recombinant PfPK7, Kinase-Glo ATP depletion luminescence.
Protein kinase 7 (PK7), Plasmodium falciparum 3D7 (PF3D7_0213400), sequence (Q7YTF7 1-343): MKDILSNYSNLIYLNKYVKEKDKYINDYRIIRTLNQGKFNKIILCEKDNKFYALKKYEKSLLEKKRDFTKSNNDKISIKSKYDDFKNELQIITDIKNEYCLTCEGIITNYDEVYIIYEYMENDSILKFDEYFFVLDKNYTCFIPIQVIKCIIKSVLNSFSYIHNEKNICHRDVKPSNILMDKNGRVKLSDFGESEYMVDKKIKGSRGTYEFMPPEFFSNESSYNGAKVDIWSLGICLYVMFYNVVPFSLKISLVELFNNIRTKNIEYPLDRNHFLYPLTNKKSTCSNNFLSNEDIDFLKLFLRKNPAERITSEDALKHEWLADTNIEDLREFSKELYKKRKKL
Test [8] has as its target Calcium-dependent protein kinase 4 (Plasmodium falciparum (isolate 3D7)) (UniProt Q8IBS5). Kind of test: PfCDPK4 kinase inhibitors, biochemical, TCAMS library (AID 1159588; cut-off not given, nearly all actives have IC50 up to about 0.91 µM). The settings on record: recombinant PfCDPK4, Kinase-Glo ATP depletion luminescence.

Calcium-dependent protein kinase 4 (Plasmodium falciparum (isolate 3D7)), sequence (Q8IBS5 whole entry, looked up): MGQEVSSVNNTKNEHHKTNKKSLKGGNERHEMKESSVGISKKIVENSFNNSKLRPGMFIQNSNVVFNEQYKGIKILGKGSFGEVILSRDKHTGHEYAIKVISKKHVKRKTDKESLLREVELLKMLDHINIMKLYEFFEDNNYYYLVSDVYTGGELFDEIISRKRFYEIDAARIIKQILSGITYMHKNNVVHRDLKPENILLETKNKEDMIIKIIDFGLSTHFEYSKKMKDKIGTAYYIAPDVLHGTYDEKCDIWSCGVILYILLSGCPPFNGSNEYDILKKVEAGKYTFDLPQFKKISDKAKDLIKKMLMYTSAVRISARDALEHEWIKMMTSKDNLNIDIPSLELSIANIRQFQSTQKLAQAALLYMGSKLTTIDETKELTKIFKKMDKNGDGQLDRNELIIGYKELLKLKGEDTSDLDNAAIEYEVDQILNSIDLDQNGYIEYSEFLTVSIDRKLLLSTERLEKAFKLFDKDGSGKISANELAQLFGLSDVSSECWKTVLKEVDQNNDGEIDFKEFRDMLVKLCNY
Plasmodium falciparum protein kinase 6 (PK6, PF3D7_1337100), sequence (Q8IDW1 1-305): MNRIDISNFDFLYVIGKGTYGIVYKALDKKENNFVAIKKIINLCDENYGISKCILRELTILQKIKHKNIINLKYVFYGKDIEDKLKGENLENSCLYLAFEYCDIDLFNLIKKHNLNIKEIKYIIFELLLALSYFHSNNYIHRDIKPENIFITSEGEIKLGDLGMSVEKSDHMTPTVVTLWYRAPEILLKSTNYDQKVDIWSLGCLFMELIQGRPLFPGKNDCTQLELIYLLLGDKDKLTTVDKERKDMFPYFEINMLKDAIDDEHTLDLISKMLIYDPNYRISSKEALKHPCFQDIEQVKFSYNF

In the case of `COc1ccc(Nc2nc(NCc3cccc(NS(C)(=O)=O)c3)cc(-c3ccc(OC)cc3)n2)cc1`, the growth inhibition in test [1] was 5%; in test [4] it was 84% (active). The inhibition in test [2] is -7%; in test [3] it was 5%. For the same molecule, the outcome in test [5], in test [6], in test [7] and in test [8] was inactive.

`NC(=O)c1cccc(C(=O)Nc2cccc(-c3cccc(-c4nc5ccc(C(F)(F)F)cc5[nH]4)c3)c2)c1`: the growth inhibition in test [1] was 85% (active); in test [4], 100% (active). For the same molecule, the inhibition was 71% (active) in test [2] and -5% in test [3]. Besides, the outcome in test [5], in test [6], in test [7] and in test [8] was inactive.

As for `CN(C)c1cccc2c(S(=O)(=O)Nc3cccc(CCN4CCC(N5CCCCC5)CC4)c3)cccc12`, the growth inhibition in test [1] was 54% (active); in test [4], 98% (active). The results for the inhibition in test [2] and in test [3] were 41% and -2%, respectively. In addition, the outcome in test [5], in test [6], in test [7] and in test [8] was inactive.

For the molecule `COc1ccc(/C=C/C(=O)N2CCc3cc4nccc(N5CCN6CCC[C@H]6C5)c4cc32)cc1`, the growth inhibition is 98% (active) in test [1] and 100% (active) in test [4]. Also, the values for the inhibition in test [2] and in test [3] were -3% and -9%, respectively. Further, the result in test [5], in test [6], in test [7] and in test [8] was inactive.

Turning to `CC(CON1C(N)=NC(N)=NC1(C)C)Cc1ccc(Cl)cc1Cl` (stereo not given), the growth inhibition in test [1] was 97% (active); in test [4], 92% (active). Further, the inhibition in test [2] was 61% (active); in test [3], 2%. Further, the outcome in test [5], in test [6], in test [7] and in test [8] was inactive.

`Cc1ccc2[nH]c(-c3ccc(C(=O)NC4CCN(Cc5ccccc5)CC4)cc3)nc2c1C`: the growth inhibition in test [1] was 46%; in test [4], 102% (active). The inhibition in test [2] was 22%; in test [3] it was -2%. Also, the result in test [5], in test [6], in test [7] and in test [8] was inactive.

Take `O=C(/C=C/c1ccc(Cl)c(Cl)c1)N1CCC(CCN2CCC(c3c[nH]c4ccccc34)CC2)CC1`: the growth inhibition in test [1] is 44%; in test [4] it was 100% (active). The inhibition in test [2] was 56% (active); in test [3] it was -3%. Besides, the result in test [5], in test [6], in test [7] and in test [8] was inactive.

In the case of `CCN(CCO)Cc1ccc(-c2ccc(NS(=O)(=O)c3cccc4cccnc34)cc2)cc1`, the growth inhibition is 16% in test [1] and 92% (active) in test [4]. In addition, the inhibition in test [2] was 25%; in test [3] it was 2%. In addition, the result in test [5], in test [6], in test [7] and in test [8] was inactive.

With `CNc1nc(NN=Cc2ccccc2Cl)nc(Nc2cccc(C(F)(F)F)c2)n1`, the growth inhibition is -9% in test [1] and 84% (active) in test [4]. Further, the inhibition in test [2] is 12%; in test [3], 0%. Also, the outcome in test [5], in test [6], in test [7] and in test [8] was inactive.

As to `COc1ccc2nccc([C@@H](O)CN3CCC(NC(=O)/C=C/c4cccc(C)c4)CC3)c2c1`, the growth inhibition in test [1] was 28%; in test [4], 84% (active). Further, the figures for the inhibition in test [2] and in test [3] were 16% and -2%, respectively. The result in test [5], in test [6], in test [7] and in test [8] was inactive.

As for `COc1cc(F)c2nccc([C@@H](O)CN3CC[C@@H](NC(=O)OCc4ccccc4)[C@@H](F)C3)c2c1`, the growth inhibition is 100% (active) in test [1] and 99% (active) in test [4]. Further, the results for the inhibition in test [2] and in test [3] were 44% and 2%, respectively. Besides, the result in test [5], in test [6], in test [7] and in test [8] was inactive.

In the case of `O=[N+]([O-])c1cccc(Nc2nccc(-c3cnn4ncccc34)n2)c1`, the growth inhibition in test [1] was 74% (active); in test [4], 87% (active). Further, the figures for the inhibition in test [2] and in test [3] were 33% and -1%, respectively. For the same molecule, the outcome in test [5], in test [6], in test [7] and in test [8] was inactive.

In the case of `COc1cc(OC)c(NC(=O)C2c3ccccc3C(=O)N(C)C2c2cccs2)cc1Cl` (stereo not given), the results for the growth inhibition in test [1] and in test [4] were 52% (active) and 99% (active), respectively. Further, the inhibition was 4% in test [2] and -5% in test [3]. For the same molecule, the result in test [5], in test [6], in test [7] and in test [8] was inactive.

For `O=[N+]([O-])c1ccc2nc(Nc3cccc(C(F)(F)F)c3)c(Nc3cccc(C(F)(F)F)c3)nc2c1`, the growth inhibition was 99% (active) in test [1] and 101% (active) in test [4]. Also, the inhibition in test [2] was -2%; in test [3] it was -4%. Besides, the result in test [5], in test [6], in test [7] and in test [8] was inactive.

For the molecule `CCN(CC)CCCN(C(=O)Nc1c(Cl)cncc1Cl)c1nc(-c2ccc(F)cc2)cs1`, the growth inhibition in test [1] was 93% (active); in test [4], 101% (active). For the same molecule, the inhibition in test [2] is 37%; in test [3], -5%. Also, the outcome in test [5], in test [6], in test [7] and in test [8] was inactive.

In the case of `Cc1ccc(O)cc1Nc1ccnc2cc(-c3ccccc3)ccc12`, the growth inhibition was 99% (active) in test [1] and 100% (active) in test [4]. Also, the inhibition in test [2] is 45%; in test [3], -2%. Also, the outcome in test [5], in test [6], in test [7] and in test [8] was inactive.

Consider `Cc1ccc2c(NN=Cc3cccc(Cl)c3)cc(C)nc2c1`, for which the growth inhibition in test [1] was 52% (active); in test [4], 96% (active). Also, the figures for the inhibition in test [2] and in test [3] were 50% (active) and -2%, respectively. Also, the result in test [5], in test [6], in test [7] and in test [8] was inactive.

As to `CCN1CCC(N(CCCCCCc2ccc(C(F)(F)F)cc2)C(=O)Cn2c(CCc3cccc(F)c3F)cc(=O)c3ccccc32)CC1`, the growth inhibition was 82% (active) in test [1] and 88% (active) in test [4]. In addition, the inhibition in test [2] is 32%; in test [3] it was -7%. Further, the result in test [5], in test [6], in test [7] and in test [8] was inactive.

As to `Oc1ccc2[nH]cc(C3CCN(CCCCCCCCCN4CCC(c5c[nH]c6ccc(O)cc56)CC4)CC3)c2c1`, the growth inhibition was 2% in test [1] and 101% (active) in test [4]. For the same molecule, the figures for the inhibition in test [2] and in test [3] were 22% and -5%, respectively. Further, the outcome in test [5], in test [6], in test [7] and in test [8] was inactive.

As to `Cc1ccccc1C1CCN(C2CCC(NC(=O)/C=C/c3cc(F)cc(F)c3)CC2)CC1` (stereo not given), the growth inhibition in test [1] is 33%; in test [4] it was 99% (active). The inhibition was 53% (active) in test [2] and 3% in test [3]. The outcome in test [5], in test [6], in test [7] and in test [8] was inactive.

For orientation: inhibition means the relative decrease from the control value, in per cent.
